System: Vero E6 infected with SARS-CoV-2
Experiment: inhibition of SARS-CoV-2 cytopathic effect; higher = more antiviral protection, active = above 15
Details: 48 h

Measured: inhibition of SARS-CoV-2 cytopathic effect

Oc1cc2c(cc1O)[C@@H]1c3ccc(O)c(O)c3OC[C@]1(O)C2 [hematoxylin]
inactive: 1 nM 1.9% | 8.33 nM 1.95% | 100 nM 0.48% | 833.33 nM 0.52% | 10000 nM 1.62%

c1cc(-c2cnn3cc(-c4ccc(N5CCNCC5)cc4)cnc23)c2cccnc2c1
inactive: 1 nM -0.58% | 8.33 nM -1.57% | 100 nM -4.29% | 833.33 nM -2.22% | 10000 nM 6.47%

CC(C)(O)CNc1nc(Nc2ccnc(C(F)(F)F)c2)nc(-c2cccc(C(F)(F)F)n2)n1 [enasidenib]
inactive: 1 nM -2.39% | 8.33 nM -0.28% | 100 nM -1.11% | 833.33 nM -2.37% | 10000 nM -1.07%

CCCCCN(C)CCC(O)(P(=O)(O)O)P(=O)(O)O [ibandronate]
inactive: 1 nM 0.68% | 8.33 nM 1.34% | 100 nM 0.79% | 833.33 nM -3.03% | 10000 nM -2.11%

CN1c2cc3c(cc2N=C(c2ccc(C(=O)O)cc2)c2ccccc21)C(C)(C)CCC3(C)C
inactive: 1 nM 4.92% | 8.33 nM 2.01% | 100 nM -1.76% | 833.33 nM 0.01% | 10000 nM -7.42%

Reference: the supplement of paper PMC13380429
